Drawing on PubChem BioAssay (EPA / NIEHS), this text covers outcome and AC50 for 30 molecules.

Records with an inconclusive call do not appear. The source made the active and inactive calls. Rule for the calls: active = hit-call score of the fitted dose curve at least 0.9, where 1 is the maximum; inconclusive = response in the unintended direction; inactive = score below 0.9.

Read-out in the test: HMG-CoA synthase (HMGCS2), HMGCS2 (gene 3158)
The test is described as follows: CLD_HMGCS2_48hr: CellzDirect (CLD) Gene Expression Assay for HMG-CoA synthase (HMGCS2) at 48 hours (AID 2283711). Here is the method: CLD_48hr is a cell-based, multiplexed-readout assay that uses hepatocyte, a human liver primary cell, with measurements taken at 48 hours after chemical dosing in a 96-well plate.CLD_HMGCS2_48hr is one of 16 assay component(s) measured or calculated from the CLD_48hr assay. It is designed to make measurements of mRNA induction, a form of inducible reporter, as detected with chemiluminescence signals by Quantitative Nuclease Protection Assay (qNPA) technology.Data from the assay component CLD_HMGCS2_48hr was analyzed at the endpoint, CLD_HMGCS2_48hr, in the positive analysis fitting direction relative to DMSO as the negative control and baseline of activity. Using a type of inducible reporter, gain-of-signal activity can be used to understand changes in the reporter gene as they relate to the gene HMGCS2. Furthermore, this assay endpoint can be referred to as a primary readout. To generalize the intended target to other relatable targets, this assay endpoint is annotated to the lyase intended target family, where subfamily is HMG-CoA synthase.
Human hepatocyte cultures were treated daily for two consecutive days with fresh dosing solutions containing appropriate concentrations of the 320 ToxCast chemicals (chemical identities were blinded to CellzDirect and other ToxCast collaborators), vehicle control (0.2% DMSO), and positive control inducers as summarized in Table 1. Due to the large number of treatment groups and chemicals examined, the ToxCast chemicals were divided into two groups (spanning two independent cultures of hepatocytes from separate donor preparations (Hu778: ToxCast plates 1 and 2; Hu776: ToxCast plates 3 and 4). Each preparation of human hepatocyte cultures was treated with respective vehicle control, medium only control, set of six positive controls/reference chemicals for the five hepatic receptor pathways, and a subset of eight of the ToxCast chemicals (indoxacarb, pyrithiobac-sodium, norflurazon, cyhalofop-butyl, methomyl, thiram, acetochlor, and propiconazole). These replicate data, coupled with internal replicates designed within the blinded ToxCast chemical library, provided additional data to evaluate interindividual differences between hepatocyte preparations and their potential impact on chemical profiles.Cell morphology and integrity were evaluated using phase-contrast microscopy as an indicator of hepatocyte cell health (Tyson & Green, 1987). Cultures for each treatment group (i.e., media, vehicle [0.2% DMSO], positive control inducers [multiple concentrations], and the ToxCast chemicals [multiple concentrations]) were observed and cell morphology was assessed relative to vehicle control cultures at each harvest time point (0, 6, 24, or 48 h). […] Images were evaluated at the conclusion of the study to assess changes in cell integrity and account for the effects of chemical exposure on uncharacteristic changes in concentration-dependent gene expression profiles. The results from these determinations of apparent cytotoxicity were annotated (yes/no) alongside the corresponding qNPA data for reference.At the conclusion of each treatment period, hepatocyte cultures (96-well) were washed with 1 volume of HBSS, lysed by addition of 25 ul ArrayPlate lysis buffer (HTG, Tucson, AZ), and 70 ul/well of Denaturation Oil, denatured by incubation at 95C for 10 min, and frozen at approximately -70C until analysis by nuclease protection assay (qNPA) (Roberts et al., 2007). For qNPA analysis, cell lysates were thawed at 50C for approximately 30 min, qNPA probes were added, and samples were incubated at 95C for 10 min to begin the detection process by denaturing the target RNA, dissociating the duplexes and secondary structure hybridization. At the conclusion of the hybridization period, S1 nuclease reagent was added to each sample to digest all nonprotected nucleotides at 50C for 60-90 min. […]
Regarding `CCOP(=S)(OCC)Oc1ccc([N+](=O)[O-])cc1`, the call was inactive.

`CN(C)C(=O)Nc1cccc(C(F)(F)F)c1`: the molecule was called inactive.

As to `COc1cc(OC)nc(Sc2cccc(Cl)c2C(=O)O)n1`, the molecule was called inactive.

For `CN1COCN(Cc2cnc(Cl)s2)C1=N[N+](=O)[O-]`, the molecule was classed as inactive.

On to `CCCOc1nn(C(=O)NS(=O)(=O)c2ccccc2C(=O)OC)c(=O)n1C`, for which the molecule was classed as inactive.

For the molecule `CC(C1CC1)C(O)(Cn1cncn1)c1ccc(Cl)cc1` (stereo not given), the molecule was called inactive.

For the molecule `CCCCN(CC)c1c([N+](=O)[O-])cc(C(F)(F)F)cc1[N+](=O)[O-]`, the molecule was called inactive.

As to `CCCCOC(=O)[C@@H](C)Oc1ccc(Oc2ccc(C#N)cc2F)cc1`, the molecule was classed as inactive.

With `CC(=NC#N)N(C)Cc1ccc(Cl)nc1`, the molecule was classed as inactive.

Regarding `CC[C@H](C)[C@H]1O[C@]2(C=C[C@@H]1C)C[C@@H]1C[C@@H](C/C=C(\C)[C@@H](O[C@H]3C[C@H](OC)[C@@H](O[C@H]4C[C@H](OC)[C@@H](NC)[C@H](C)O4)[C@H](C)O3)[C@@H](C)/C=C/C=C3\CO[C@@H]4[C@H](O)C(C)=C[C@@H](C(=O)O1)[C@]34O)O2`, the molecule was classed as inactive.

With `COP(=O)(OC)C(O)C(Cl)(Cl)Cl` (stereo not given), the call was inactive.

Turning to `Cc1ccn2nc(S(=O)(=O)Nc3c(F)cccc3F)nc2n1`, the result was inactive.

With `COP(=O)(OC)SCn1c(=O)oc2cc(Cl)cnc21`, the molecule was classed as inactive.

Take `CC1=NNC(=O)N(/N=C/c2cccnc2)C1`: the outcome was inactive.

With `CC(C)N(C(=O)SCC(Cl)=C(Cl)Cl)C(C)C`, the call was inactive.

`CCNc1nc(Cl)nc(NC(C)(C)C#N)n1`: the result was inactive.

With `C#CC(C)(C)NC(=O)c1cc(Cl)cc(Cl)c1`, the AC50 (as a rule, the concentration at which the activity in the assay is half-maximal) was 9.4 nM (active).

For the molecule `CCOP(=S)(OCC)Oc1ccc2c(C)c(Cl)c(=O)oc2c1`, the AC50 was 12.5 nM (active).

Regarding `CCCCSP(=O)(SCCCC)SCCCC`, the outcome was inactive.

As for `C=C(C)[C@H]1Cc2c(ccc3c2O[C@@H]2COc4cc(OC)c(OC)cc4[C@@H]2C3=O)O1`, the molecule was called inactive.

Turning to `O=C(O)c1cc(Oc2ccc(C(F)(F)F)cc2Cl)ccc1[N+](=O)[O-]`, the AC50 was 26 nM (active).

With `C[N+]1(C)CCCCC1`, the outcome was inactive.

Consider `CN(C)[C@@H]1C(=O)C(C(N)=O)=C(O)[C@@]2(O)C(=O)C3=C(O)c4c(O)cccc4[C@@](C)(O)[C@H]3[C@H](O)[C@@H]12`, for which the AC50 was 164 nM (active).

As to `N#CSCSC#N`, the result was inactive.

With `CCCSP(=O)(OCC)SCCC`, the molecule was called inactive.

As for `COP(=O)(NC(C)=O)SC` (stereo not given), the result was inactive.

Consider `CC(COc1ccc(Oc2ccccc2)cc1)Oc1ccccn1` (stereo not given), for which the molecule was called inactive.

As for `CNC(=O)ON=C(SC)C(=O)N(C)C`, the molecule was classed as inactive.

On to `CCCSP(=O)(OCC)Oc1ccc(Br)cc1Cl` (stereo not given), for which the molecule was classed as inactive.

With `CCc1cnc(C2=NC(C)(C(C)C)C(=O)N2)c(C(=O)O)c1` (stereo not given), the result was inactive.
